The source of these data is PubChem BioAssay (NCI).

Compounds without any hit were thinned out: in the full panel of roughly 79,000, 15% have a hit. Unmarked numbers belong to inactive results. Rule as the data show it: active = growth inhibition above about 70%; inactive = the rest.

The test is described as follows: NCI Yeast Anticancer Drug Screen. Data for the rad50 strain (AID 155).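 Also: 0% = growth of vehicle-only cultures of the same strain.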 The note with it: S. cerevisiae rad50 strain growth inhibition; at 50.0 µM; stronger effect = higher value. Summed up: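 DNA repair mutant yeast, compound exposure, growth read-out; inhibition is taken relative to vehicle.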
As for `CO[C@@]12[C@@H]3N[C@@H]3CN1C1=C(C(=O)C(Nc3ccc(O)cc3C)=C(C)C1=O)[C@@H]2COC(N)=O`, the growth inhibition is 61%.
The value for `COc1ccc(C(=O)OC2CC3CCC(C2)N3)cc1OC` (stereo not given) was 7.25%.
For `Cc1ccc(-n2c(=S)[nH]c3ccccc3c2=O)cc1F` the value was -23.9%.
For `CCCOP(=O)(CCl)OCCC` the value was -7.8%; for `COc1ccc(S(=O)(=O)F)cc1NC(=O)c1ccc2ccccc2c1O`, 6.4%; for `O=C(CBr)OCS(=O)(=O)O`, -15.2%.
Take `NC(=O)NNc1ccc([N+](=O)[O-])cc1[N+](=O)[O-]`: the growth inhibition is 12.1%.
The value for `O=C(CCBr)Nc1ccc(Cl)cc1C(=O)c1ccccc1` was 6.65%.
For `C/C=C1\CN2CCC1CC2C(O)c1ccnc2ccc(O)cc12` (stereo not given) the value was -3.6%.
For `CC(Cc1ccccc1)N(C)CC1C(=O)C2CCC1C2` (stereo not given) the value was 10.5%; for `c1ccc2c(c1)O[As](O[As]1Oc3ccccc3O1)O2`, -4.2%; for `C/C=C1/CN2CCC1CC2C(O)c1ccnc2ccc(OCCO)cc12` (stereo not given), -8.4%.
Turning to `CN1CCN(c2ccc(Cl)cc2)CC1`, the growth inhibition was -5.85%.
Turning to `NC(=NC1CCCCCCCCCCC1)N[N+](=O)[O-]`, the growth inhibition was 36.1%.
For `O=C(/C=C/c1ccccc1)NCCc1cnc[nH]1` the value was 0.65%; for `C/C=C/C(=O)[O-].C/C=C/C(=O)[O-].N.N.N.N.[Co+3].[O-][Cl+3]([O-])([O-])[O-]`, 0.2%.
The value for `Cc1ccc(-n2c(=S)[nH]c3ccccc3c2=O)cc1` was -8.7%.
For `CNCCc1ccc(O)c(O)c1`, the growth inhibition was -1.6%.
As to `Cc1ccc(-c2cc(Cl)c3cc(S(=O)(=O)F)ccc3n2)cc1`, the growth inhibition is -4%.
The value for `Brc1ccc(C[N+]23CCN(CC2)CC3)cc1` was -14.2%.
For `NC(N)=NC(N)=Nc1ccc(Cl)cc1` the value was 0.9%.
The value for `O=C(CBr)OCCCS(=O)(=O)O` was -24.9%; that for `c1ccc2c(C3NCCc4[nH]cnc43)cccc2c1` (stereo not given) was 3.7%.
With `C[N+]1([O-])C2CCC1CC(OC(=O)C(O)c1ccccc1)C2` (stereo not given), the growth inhibition was 1.45%.
The value for `Clc1cccc(NC2=NCCS2)c1` was -7.35%; that for `Cn1cnc([N+](=O)[O-])c1C(=O)O` (tested in a mixture with another compound) was -18.2%; that for `CC1NCCc2cc(O)c(O)cc21` (stereo not given) was 4.35%.
The value for `O=c1c2ccccc2[nH]c(=S)n1-c1cccc(Cl)c1` was 44.2%.
For `Cc1ccc(-n2c(=O)[nH]c3ccccc3c2=O)cc1[N+](=O)[O-]` the value was 12.9%.
On to `COc1cccc(N=C(N)N[N+](=O)[O-])c1`, for which the growth inhibition was -13.2%.
For `O=c1c2ccc(Cl)cc2[nH]c(=S)n1-c1ccc(Cl)cc1` the value was 10.1%; for `O=C1C(Cl)=C(Cl)C1(Cl)Cl`, -3.5%; for `CCOC(=O)c1ccc2nc(-c3ccc(S(=O)(=O)F)cc3)cc(Cl)c2c1`, 12%.
The value for `COc1ccc(CC[N+](C)(C)C)cc1` was -3.85%; that for `O=[N+]([O-])c1ccc(C[N+]23CCN(CC2)CC3)cc1` was 5.9%.
For `COc1ccccc1NC1=NCCS1` the value was 20.9%; for `COc1ccc(-n2c(=S)[nH]c3ccccc3c2=O)cc1`, -10.5%.
`CSC(=S)NNC(=O)c1cccc(S(=O)(=O)F)c1`: the growth inhibition is -2.95%.
For `CN1C2c3ccccc3C3C4c5ccccc5C(C31)C(C2[N+](=O)[O-])N4C` (stereo not given), the growth inhibition is -12.8%.
For `Cc1cccc(-c2cc(Cl)c3cc(S(=O)(=O)F)ccc3n2)c1` the value was -1.1%.
